{"source": "PubChem BioAssay AID1259251", "about": "(The Scripps Research Institute Molecular Screening Center, 2017)", "note": "Among all 30,000 compounds or so, about 580 (1.9%) were called active. The sample holds actives, similar compounds and a random draw of the others, so the mix is not that of the screen. A number with no mark means an inactive call. No stated cut-off is given here; in the data, active means inhibition above about 43%; inactive means the rest.", "data": [{"target": "Serine/threonine-protein kinase ULK1 (Homo sapiens) (UniProt O75385)", "sequence (O75385 whole entry, looked up)": "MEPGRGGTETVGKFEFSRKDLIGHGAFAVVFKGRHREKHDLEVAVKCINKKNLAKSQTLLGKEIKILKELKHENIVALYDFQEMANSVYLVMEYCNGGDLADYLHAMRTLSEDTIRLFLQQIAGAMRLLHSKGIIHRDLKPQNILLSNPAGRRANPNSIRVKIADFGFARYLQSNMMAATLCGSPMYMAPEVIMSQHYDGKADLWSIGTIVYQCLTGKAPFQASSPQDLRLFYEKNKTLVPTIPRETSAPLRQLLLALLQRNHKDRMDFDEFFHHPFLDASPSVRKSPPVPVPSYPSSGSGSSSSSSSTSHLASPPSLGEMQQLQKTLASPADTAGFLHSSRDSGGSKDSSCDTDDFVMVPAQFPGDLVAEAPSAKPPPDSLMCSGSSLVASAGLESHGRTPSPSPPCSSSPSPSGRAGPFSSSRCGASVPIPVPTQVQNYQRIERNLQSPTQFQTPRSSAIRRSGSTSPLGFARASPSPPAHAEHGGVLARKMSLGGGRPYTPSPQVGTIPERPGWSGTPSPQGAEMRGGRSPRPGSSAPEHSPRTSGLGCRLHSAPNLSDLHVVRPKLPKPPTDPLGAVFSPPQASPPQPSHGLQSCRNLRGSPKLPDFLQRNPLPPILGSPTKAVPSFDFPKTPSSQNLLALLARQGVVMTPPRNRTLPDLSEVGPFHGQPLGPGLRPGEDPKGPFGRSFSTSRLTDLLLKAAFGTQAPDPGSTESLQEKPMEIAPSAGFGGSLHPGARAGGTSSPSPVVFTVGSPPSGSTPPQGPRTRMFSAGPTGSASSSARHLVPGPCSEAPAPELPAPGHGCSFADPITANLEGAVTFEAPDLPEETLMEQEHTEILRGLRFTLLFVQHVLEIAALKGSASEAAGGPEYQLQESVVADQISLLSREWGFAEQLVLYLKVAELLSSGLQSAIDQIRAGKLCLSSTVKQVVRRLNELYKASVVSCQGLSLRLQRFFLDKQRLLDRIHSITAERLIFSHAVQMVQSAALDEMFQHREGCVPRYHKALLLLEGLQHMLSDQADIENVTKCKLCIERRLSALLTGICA", "assay": "ULK1 kinase inhibitors, primary screen, biochemical, AlphaScreen (AID 1259251);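 further: 0% = median of compound wells and 100% = no enzyme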", "details": "AlphaScreen Atg13 phosphorylation by ULK1, luminescence; at 5.96 µM; hits give high values", "values": [{"smiles": "COc1ccc(CCNC(=O)c2cnc(-c3cccs3)s2)cc1", "inhibition": "-2.76%"}, {"smiles": "OCCNc1nc(Nc2ccc3ncccc3c2)nc2nc[nH]c12", "inhibition": "62.7% (active)"}, {"smiles": "COc1cc(Nc2cc(NC3CC3)ncn2)cc(OC)c1OC", "inhibition": "-5.2%"}, {"smiles": "O=C(Nc1ccc(N2CCOCC2)cc1)c1ccc2nc(Nc3ccncc3)sc2c1", "inhibition": "52.9% (active)"}, {"smiles": "Cc1ncn(-c2ccc(Nc3ncc(-c4cnn(C)c4)c(-c4cnn(C)c4)n3)cc2)n1", "inhibition": "-7.3%"}, {"smiles": "Cc1ncc2c(NCCCN3CCOCC3)nc3ccccc3n12", "inhibition": "12.3%"}, {"smiles": "O=C(NC1CC1)c1cccc(Nc2cccnc2)n1", "inhibition": "-1.02%"}, {"smiles": "Cc1cnc(Nc2ccc(N3CCOCC3)cc2)nc1Nc1ccccc1-c1ncn[nH]1", "inhibition": "70.3% (active)"}, {"smiles": "N#Cc1cccc(C[C@H](N)c2nc3ccc(-c4ccncc4)cc3[nH]2)c1", "inhibition": "7.99%"}, {"smiles": "CN1CCc2nc(NC(=O)c3ccc(Cl)cc3Cl)sc2C1", "inhibition": "-7.21%"}, {"smiles": "CCCNc1nc(NCc2cccnc2)nc2c1ncn2Cc1ccc(C(F)(F)F)cc1", "inhibition": "-9.26%"}, {"smiles": "COc1ccc(-c2nc3ncnc(NCCN4CCOCC4)c3[nH]2)cc1", "inhibition": "0.53%"}, {"smiles": "C1=C2[C@@H](c3ccccc3)N3CCC[C@@H]3[C@H]3CCC[C@@]23OCC1", "inhibition": "-9.95%"}, {"smiles": "CC(=O)Nc1ccc(Nc2ncnc3c2nc(-c2cccc(N)c2)n3C(C)C)cc1", "inhibition": "-4.82%"}, {"smiles": "CNC(=O)c1ccccc1Nc1nc(Nc2ccc(N3CCOCC3)cc2OC)ncc1Cl", "inhibition": "77.3% (active)"}, {"smiles": "Oc1ccc(CCNc2nc(Nc3ccncn3)nc3c2ncn3C2CCCCC2)cc1", "inhibition": "14.6%"}, {"smiles": "CN(C)c1cccc(Nc2cc(C(=O)NC3CC3)c3ccccc3n2)c1", "inhibition": "4.11%"}, {"smiles": "c1ccc(CN2CCC(Nc3nc(-c4ccccc4)nc4c3ncn4C3CCCCC3)CC2)cc1", "inhibition": "-30.6%"}, {"smiles": "COc1cc(Nc2nc(NCc3cccc(C(F)(F)F)c3)c3ncn(C4CCCCC4)c3n2)cc(OC)c1OC", "inhibition": "-5.25%"}, {"smiles": "O=C1Cc2cc(Nc3cc(Nc4ccccn4)c(C(F)(F)F)cn3)ccc2N1", "inhibition": "38.2%"}, {"smiles": "O=C(NCc1nc2ccccc2[nH]1)c1cccc(-c2cccs2)c1", "inhibition": "1.37%"}, {"smiles": "CC(C)N(CCNc1ccnc(Nc2ncccn2)n1)C(C)C", "inhibition": "-7.14%"}, {"smiles": "O=C(NC1CCN(Cc2ccccc2)CC1)c1ccc(-c2ccccc2)s1", "inhibition": "-15.1%"}, {"smiles": "CN(C)c1cccc(Nc2nc(NCCO)c3[nH]cnc3n2)c1", "inhibition": "15.6%"}, {"smiles": "c1ccc(-n2cnc(-c3ccnc(Nc4ccc(N5CCOCC5)cc4)c3)n2)cc1", "inhibition": "-3.17%"}, {"smiles": "O=C(NC1CCN(Cc2ccccc2)CC1)c1cc(Cl)nc2ccccc12", "inhibition": "2.89%"}, {"smiles": "O=C(NCCc1cccnc1)c1ccc2c(c1)CC(c1nc3ccc(-c4cn[nH]c4)cc3c(=O)[nH]1)CO2", "note": "(centres undefined)", "inhibition": "1.53%"}, {"smiles": "COc1cc(Nc2ccc(N3CCC(C(=O)NCc4nc5ccccc5[nH]4)CC3)nn2)cc(OC)c1OC", "inhibition": "7.51%"}, {"smiles": "COc1ccc(Cl)cc1NC(=O)COc1cccc2c1OC(C)(C)C2", "inhibition": "-8.02%"}, {"smiles": "FC(F)(F)c1cnc(Nc2ccc(N3CCOCC3)cc2)cc1-n1ncc2ccccc21", "inhibition": "2.76%"}, {"smiles": "CC(=O)c1cccc(-c2nc3c(Nc4ccc(N5CCOCC5)cc4)ncnc3n2C(C)C)c1", "inhibition": "67.5% (active)"}, {"smiles": "Cc1ncn(-c2ccc(Nc3nccc(-c4cc(C#N)cc(NC5CCN(C)CC5)c4)n3)cc2)n1", "inhibition": "3.12%"}, {"smiles": "Cc1ccc(C)c(NS(=O)(=O)c2ccc3c(c2)OCCCO3)c1", "inhibition": "0.58%"}, {"smiles": "OCC1CCCN1c1nc2ncnc(NC3CC3)c2[nH]1", "note": "(centres undefined)", "inhibition": "1.11%"}, {"smiles": "O=C1CCCN1CCCNc1nc(Nc2ccc3ncccc3c2)nc2nc[nH]c12", "inhibition": "67.6% (active)"}, {"smiles": "CC(C)n1cnc2c(NCc3cccnc3)nc(Nc3ccc(N4CCOCC4)cc3)nc21", "inhibition": "1.97%"}, {"smiles": "COc1ccc(CCNc2nc(Nc3ncccn3)nc3c2ncn3CCN2CCCC2=O)cc1", "inhibition": "27.6%"}, {"smiles": "CCN(CC)CCNC(=O)c1ccc(Nc2cc(Nc3ccccc3C(=O)NC)c(C(F)(F)F)cn2)c(C)c1", "inhibition": "88.5% (active)"}, {"smiles": "Cn1cc(-c2cc(Nc3ccc(-n4cnc(N5CCC(O)CC5)n4)cc3)ncc2Cl)cn1", "inhibition": "-17%"}, {"smiles": "CCN(CC)CCOc1ccc(Nc2cc(Nc3ccccc3C(=O)NC)c(C(F)(F)F)cn2)c(OC)c1", "inhibition": "91.6% (active)"}, {"smiles": "COc1ccc(CCNc2cc(-c3csc4ccccc34)ncn2)cc1", "inhibition": "-12%"}, {"smiles": "CNC(=O)c1cc(F)ccc1Nc1cc(Nc2ccc3c(c2)CCC(=O)N3)ncc1C(F)(F)F", "inhibition": "85.8% (active)"}, {"smiles": "COc1cc(OC)nc(Oc2ccccc2/C=N/N(C)C(N)=S)n1", "inhibition": "10.3%"}, {"smiles": "c1ccc(CN2CCC(Nc3ccnc(NC4CCN(Cc5ccccc5)CC4)n3)CC2)cc1", "inhibition": "-6.32%"}, {"smiles": "COc1cc(N2CCOCC2)ccc1Nc1cc(Nc2ccccc2-n2cccn2)c(C(F)(F)F)cn1", "inhibition": "77% (active)"}, {"smiles": "FC(F)(F)c1cccc(CNc2nc(Nc3ccc(N4CCOCC4)cc3)nc3c2ncn3-c2ccsc2)c1", "inhibition": "-6.13%"}, {"smiles": "O=C(NCc1ccccc1)c1csc(Nc2ccc(N3CCOCC3)cc2)n1", "inhibition": "25.3%"}, {"smiles": "CCCN1CCc2c(sc(N)c2C(=O)OC)C1", "inhibition": "7.44%"}, {"smiles": "c1coc(-c2ccc3cnc(Nc4ccc(-n5cnc(N6CCOCC6)n5)cc4)nc3c2)n1", "inhibition": "3.23%"}, {"smiles": "COc1cccc(CNC(=O)Nc2ccc(-c3cn[nH]c3)cc2OC2CCC(O)C2)c1", "note": "(centres undefined)", "inhibition": "2.68%"}, {"smiles": "COc1cccc(CN(CCN(C)C)C(=O)c2c3ccc(-c4cn[nH]c4)cc3nn2CC2CC2)c1", "inhibition": "-4.47%"}, {"smiles": "COc1cc2nc(Nc3ccccc3)nc(NCc3cccc(C(F)(F)F)c3)c2cc1OC", "inhibition": "-26.9%"}, {"smiles": "CC(=O)c1cccc(-c2nccc(Nc3ccccc3)n2)c1", "inhibition": "-2.99%"}, {"smiles": "CC(C)n1cnc2c(Nc3ccc(N4CCOCC4)cc3)nc(NC3CCC(O)CC3)nc21", "note": "(centres undefined)", "inhibition": "43.6% (active)"}, {"smiles": "CNC(=O)c1ccccc1Nc1ccnc(Nc2ccc(N3CCOCC3)cc2)c1", "inhibition": "6.96%"}, {"smiles": "CC(NC(=O)C(C(=O)c1ccccc1)n1ccccc1=O)c1ccccc1", "note": "(centres undefined)", "inhibition": "1.21%"}, {"smiles": "Cc1nn(C)c(C)c1-c1cccc(C(=O)NCCN(C(C)C)C(C)C)n1", "inhibition": "-2.03%"}, {"smiles": "Cc1cccc(C(=O)NCc2ccccc2)c1N1CCC2(CC1)OCCO2", "inhibition": "4.05%"}, {"smiles": "COc1ccc(CCNc2cc(NC3CCN(Cc4ccccc4)CC3)ncn2)cc1", "inhibition": "-6.44%"}, {"smiles": "CC[C@H]1OC(=O)[C@H](C)C(=O)[C@H](C)[C@@H](O[C@@H]2O[C@H](C)C[C@H](N(C)C)[C@H]2O)[C@](C)(OC)C[C@@H](C)C(=O)[C@H](C)[C@@H]2N(CCCCn3cnc(-c4cccnc4)c3)C(=O)OC21C", "note": "(some centres undefined)", "inhibition": "-2.96%"}, {"smiles": "Cn1c(Nc2nc(NC3CC3)c3ncn(C4CCCCC4)c3n2)nc2ccccc21", "inhibition": "36.9%"}, {"smiles": "CC(=O)Nc1ccc(Nc2ncnc3nc(N4CCOCC4)[nH]c23)cc1", "inhibition": "-7.72%"}, {"smiles": "CN(C)c1cccc(Nc2nccc(NCc3ccccc3)n2)c1", "inhibition": "1.8%"}, {"smiles": "COc1cc(CNC(=O)c2cnc3cc(-c4cn[nH]c4)ccn23)cc(OC)c1", "inhibition": "-6.5%"}, {"smiles": "O=C(CNS(=O)(=O)c1ccc(Cl)cc1)OCC(=O)c1ccccc1", "inhibition": "14.9%"}, {"smiles": "Cc1cnc(CNc2cc(-c3ccccc3F)nc(C)n2)nc1", "inhibition": "3.69%"}, {"smiles": "CC(C)(C)NC(=O)N1CCCN(c2ccc(S(C)(=O)=O)cc2)CC1", "inhibition": "6.31%"}, {"smiles": "COc1cc(Nc2cc(N3CCN(Cc4ccc5c(c4)OCO5)CC3)ncn2)cc(OC)c1OC", "inhibition": "-5.38%"}, {"smiles": "O=C(NCCOc1ccccc1)c1ccc2nc(N3CCN(Cc4ccc5c(c4)OCO5)CC3)sc2c1", "inhibition": "1.44%"}, {"smiles": "Cn1c(Nc2nc3ccc(C(=O)NCCO)cc3s2)nc2ccccc21", "inhibition": "20.6%"}, {"smiles": "O=C(NCCO)c1cc(Nc2ccc3[nH]ncc3c2)ccn1", "inhibition": "-10.8%"}, {"smiles": "CCN(CC)CCNC(=O)c1cc(S(C)(=O)=O)ccc1OC", "inhibition": "13%"}, {"smiles": "CN1CCN(C(=O)c2ccc(-c3cc(NCc4cccc(C(F)(F)F)c4)ncn3)cc2)CC1", "inhibition": "-4.67%"}, {"smiles": "COc1ccc(CNC(=O)c2c[nH]c3cc(-c4cn[nH]c4)ccc23)cc1", "inhibition": "-3.48%"}, {"smiles": "c1ccc(CN2CCC(Nc3nc(NCCN4CCOCC4)c4ncn(C5CCCCC5)c4n3)CC2)cc1", "inhibition": "7.74%"}, {"smiles": "Cn1nccc1-c1cc(F)cc(-c2ccnc(Nc3ccc(-n4cnc(N5CCOCC5)n4)cc3)n2)c1", "inhibition": "10.3%"}, {"smiles": "COc1cc(Nc2nc(Nc3cc(OC)c(OC)c(OC)c3)c3[nH]cnc3n2)cc(OC)c1OC", "inhibition": "16.2%"}, {"smiles": "O=C(Nc1ccccc1)c1ccc2nc(NCCN3CCOCC3)sc2c1", "inhibition": "2.47%"}, {"smiles": "c1cc(-c2ocnc2-c2ncco2)cc(Nc2ccc(N3CCOCC3)cc2)n1", "inhibition": "-5.51%"}, {"smiles": "CCOc1ccccc1C1/C(=C(\\O)c2ccc(OC)cc2C)C(=O)C(=O)N1CCN(C)C", "note": "(centres undefined)", "inhibition": "-3.39%"}, {"smiles": "CCNc1ncc(C)c(NCCc2ccc(OC)cc2)n1", "inhibition": "-7.79%"}, {"smiles": "CN(C)c1cccc(Nc2nc3ccc(C(=O)Nc4ccc(N5CCOCC5)cc4)cc3s2)c1", "inhibition": "24.1%"}, {"smiles": "c1cc2c(cc1CNc1nc(Nc3ccc(N4CCOCC4)cc3)c3ncn(C4CCCCC4)c3n1)OCO2", "inhibition": "56.2% (active)"}, {"smiles": "O=C(NCc1cccc(C(F)(F)F)c1)c1cnc(NCCCN2CCCC2=O)s1", "inhibition": "-7.22%"}]}]}
